Tg IFNy HTS: T. gondii growth inhibition with IFN-gamma, primary screen, cell-based; hit rate 3.8% among 69,000; activity change, negative = inhibition, % (test concentration not listed); Toxoplasma gondii growth in IFN-gamma-treated host cells; stronger effect = lower value; in the data active = activity change below about -70%, passing the limit was not always enough;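 note: host cells are HeLa cells infected with Toxoplasma gondii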
Active calls of the source: *; ! = a repeat was not active. The entries come from a sample that favours hits as a whole.

SMILES | Tg IFNy HTS
CC1NC(=O)COC12CCN(C(=O)c1ccno1)CC2 (centres undefined) | -13
Cc1ccc(C(=O)N2CCc3ncnc(C4CC4)c3CC2)o1 | -16
Cc1cccc(-c2nnc(-c3nc(NCc4ccco4)c4ccccc4n3)o2)c1 | -24
COC(=O)c1c(NCCc2c[nH]c3ccccc23)c2cc(F)ccc2[nH]c1=O | -99*
COc1ccccc1-c1nc2cnccn2c1NCCC(=O)N1CCC2(CC1)OCCO2 | -28
Cc1cccc(C)c1NC(=O)C(=O)NCCc1csc(-c2cccc(F)c2)n1 | 25
CC(C)NC(=O)Nc1ccc2c(c1)C(=O)N([C@@H](C)CO)C[C@@H](C)[C@@H](CN(C)C(=O)C1CCCCC1)OCCCC[C@H](C)O2 | 307
CC(NC(=O)Cc1ccccn1)c1cnn(-c2ccccc2F)c1 (centres undefined) | 6
Cc1ccccc1NC(=O)N1CC[C@H]2CN(CC(C)C)S(=O)(=O)[C@@H]2CC1 | -1
Cc1oc(-c2ccc(NC(=O)c3ccccc3Cl)cc2)nc1Cn1cccn1 | -100*
Cc1cccc(-n2ncc3c(NC4CCCCCCCCCCC4)ncnc32)c1 | -54
Cn1ccc2c(-c3ccc(C(=O)O)cn3)ccnc21 | 12
CCN(CC)c1ncnc2c1cnn2CC(=O)NCc1ccc(F)c(Cl)c1 | -28
COc1ccc(CC(=O)N2CCC(N3CCCC3)CC2C(=O)O)cc1 (centres undefined) | -27
CCN(CC)C(=O)C1Cn2ccnc2C2(CCN(C(=O)C3CCOCC3)CC2)O1 (centres undefined) | 6
CCOc1ccc(NC(=O)Cn2c(=O)ccc3cc(S(=O)(=O)N4CCCC4)ccc32)cc1 | -10
Cc1ccc(CN2CCC3(CC2)COCCN(c2ncccn2)C3)s1 | -2
CCn1c(C2CCCN(Cc3ccccc3Cn3cccn3)C2)n[nH]c1=O (centres undefined) | -2
O=C(Cn1ncc2c(N3CCN(c4ccccc4)CC3)ncnc21)Nc1ccc(OC(F)(F)F)cc1 | -52
CN1CCC2(CC1)N=C(c1ccccc1O)CC(c1ccccc1O)N2 (centres undefined) | 32
CCC(=O)N1CCC2(CC1)C(=O)Nc1ccc(C(=O)NC3CC3)cc12 | 3
Cc1ccc(-c2nc(CNC(=O)CCN3Cc4ccccc4C3=O)no2)cc1 | -3
Cc1cccc(CN2C[C@@H]3N(c4ncccn4)CCC[C@@]3(C(=O)N(C)C)C2)c1 | 6
Cc1ccc(NC(=O)c2ccc3c(c2)c(C)cn3C)c(-c2cc(C)[nH]n2)c1 | -48
O=c1[nH]c(=O)n([C@H]2C[C@H](O)[C@@H](CO)O2)cc1F | -94*
SMILES | Tg IFNy HTS
CN(C)C(=O)N1CCOCC2(C1)CN(c1cccc(C#N)c1)C(=O)CO2 (centres undefined) | 12
CCCCNC(=O)CC1N=C2c3ccccc3N=C(SCc3ccccc3Cl)N2C1=O (centres undefined) | -9
O=C(CCc1nc(-c2ccncc2)no1)N1CCc2ncc(Cl)cc2C1 | 26
O=C1CCc2cc(NC(=O)C3CCC3)ccc2N1 | 4
O=C1N[C@@H]2[C@@H](O)[C@@H](O)[C@H](O)[C@@H](CO)N2C1=O | 3
CC1(C)Cc2c(sc3ncnc(N)c23)CO1 | 7
COc1ccc(CNC(=O)c2nnn(Cc3nc(-c4ccc(C)cc4)oc3C)c2C)cc1OC | -87*
O=C(NC(=O)c1csnn1)Nc1cc(C(F)(F)F)cc(C(F)(F)F)c1 | -101*
O=C(NCCc1c[nH]c2ccc(Cl)cc12)c1cccs1 | 11
COc1cccc(-c2cc(C(=O)Nc3cnn(Cc4cccc(F)c4)c3)on2)c1 | -96*
CCn1cc(S(=O)(=O)NCc2ccc3[nH]c4c(c3c2)CCCC4)cn1 | -6
Cc1ccc2cc(CN(CCO)CCO)c(=O)[nH]c2c1 | 5
Clc1ccc(C2C=C(c3ccccc3)Nc3ncnn32)cc1 (centres undefined) | -85*
O=C(Nc1ccccc1-c1ccccc1)c1csnn1 | 2
CC1CN(c2ncc(C(=O)OCc3ccccc3)c(C(F)(F)F)n2)CC(C)O1 (centres undefined) | -116*
Clc1ccc(CNc2nc(SCc3ccccc3Cl)nc3ccccc23)cc1 | 30
OCC1(CCc2ccccc2)CCN(c2ccc3ccccc3n2)CC1 | -77*
Cc1ccc(CN2CCC3C2CC(=O)N3CCN2CCOCC2)o1 (centres undefined) | 36
CCN(CC1CCCO1)C(=O)c1cc(Cn2ccc3ccccc32)[nH]n1 (centres undefined) | 9
CC(=O)N1C(Cn2cccn2)CC2CN(Cc3ccco3)CCC21 (centres undefined) | 9
CCCNc1nc(-c2ccc(OC)cc2)nc2ccccc12 | -70
O=C(CCc1ccccc1)N1CCC2(CC1)Nc1ccc(Cl)cc1-n1cccc12 | -121*
O=S(=O)(NCc1ccccc1)Nc1ccc2ncccc2c1 | -2
Cn1ccc2c(-c3cc(N4CCCCC4)ncn3)ccnc21 | 24
Cc1ccc2[nH]c3c(c2c1)CCc1nonc1-3 | -99*
Cc1cc(CSc2nc3ccccc3o2)c(C)cc1CSc1nc2ccccc2o1 | -3
C=CCN1C(=O)COC2(CCN(Cc3nccs3)CC2)C1C (centres undefined) | -48
N#Cc1ccc(N2CC3(CCN(C(=O)c4cnc[nH]4)C3)CC2=O)cc1 (centres undefined) | 3
COc1cccc(S(=O)(=O)Nc2ccc3c(c2)C(=O)N(C)C[C@H](OC)[C@H](C)CN(Cc2ccccc2F)[C@@H](C)CO3)c1 | -45
CS(=O)(=O)N1CCOCC1c1csc(-c2ccccc2)n1 (centres undefined) | 0

Source: PubChem
